# Results reported in PubChem BioAssay (NCATS).
# Results filed as inconclusive are left out. Values without a mark were called inactive. The source made the active and inactive calls. Calls follow the shape of the dose curve; as a rule, active = well fitted curve in the direction sought with a large enough effect; inconclusive = small, poorly fitted or top-dose-only effect, or another doubt; inactive = no such curve, though single readings can be large or run the other way.
# Experiment: qHTS for Inhibitors of the vitamin D receptor (VDR): Hit Validation using a Texas Red Assay (AID 602201)
# Settings: VDR coregulator binding, Texas Red fluorescence polarization, agonist-bound VDR ligand-binding domain; series mostly up to 57.1 µM; activity, negative = inhibition: at the top concentration
# Outline: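 Fluorescence polarization with 1.5 uM VDR-LBD, LG19078 and 7 nM Texas Red (final). After 2 hours at ambient temperature, read at Ex 595 nm/Em 615 nm.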
# % is scaled to controls: 0 for no effect and ±100 for the full control effect; potency is read from the fitted curve at half-maximal effect.
Structure (SMILES),Potency,"activity, negative = inhibition"
COc1cc(/C=C2\C(=O)ON=C2c2ccc(Cl)cc2)ccc1O,3.55 µM (active),–
S=C(NNc1ccnc2cc(Cl)ccc12)Nc1ccccc1Cl,14.1 µM (active),–
CNc1ccc(Br)cc(C(=O)/C=C/c2cccc(Cl)c2Cl)c1=O,3.55 µM (active),–
c1ccc(-c2ccc(C3=Nn4c(Cn5nnc6ccccc65)nnc4SC3)cc2)cc1,22.4 µM (active),–
COc1ccc(OC)c2c1C(=O)C(Cl)=C(Cl)C2=O,7.08 µM (active),–
COc1ccc(/C=C/C(=O)c2ccc([N+](=O)[O-])o2)cc1OC,10 µM (active),–
COC(=O)/C=c1/sc2nc3ccccc3n2c1=O,8.91 µM (active),–
CS(=O)(=O)c1ccc(S(=O)CC(=O)Oc2ccc(Cl)cc2)c([N+](=O)[O-])c1 (stereo unspecified),2.51 µM (active),–
CN(C)c1ccc(C=Nc2ccc(N(C)C)cc2)cc1,17.8 µM (active),–
CCCc1nnc(NC(=O)c2nc(S(=O)(=O)Cc3cccc(C)c3)ncc2Cl)s1,–,-10.4%
Cc1sc(C(C2C(=O)CC(C)(C)CC2=O)C2C(=O)CC(C)(C)CC2=O)cc1[N+](=O)[O-],7.94 µM (active),–
O=C(Nc1nnc(COc2ccc(Cl)cc2)s1)c1ccco1,–,-12.3%
O=C(Nc1ccc(F)cc1)c1nc(S(=O)(=O)Cc2ccccc2)ncc1Cl,5.62 µM (active),–
CCOc1ccc(Cl)cc1/C=C1/C(=O)ON=C1C,7.94 µM (active),–
Nc1cc(S(=O)(=O)Nc2ccccc2Cl)ccc1N1CCCCC1,5.62 µM (active),–
COc1ccc(C(=O)c2coc3c2C(=O)C(=O)c2ccccc2-3)cc1,5.62 µM (active),–
